An excerpt weighted towards active compounds, which were near 5% of everything screened.
CHT allo act: human CHT allosteric activation | Q9GZV3 | CHT-expressing cells, membrane potential dye, choline EC20; hits give high values; LV-AA mutant CHT in HEK293 cells | B-score at 10 µM | hit rate 0.49% among 310,000 | AID 488977;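 active = initial fluorescence not abnormally high and integrated response B-score, plate-corrected, over 3 SD above library mean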
Target sequence (Q9GZV3 whole entry, looked up): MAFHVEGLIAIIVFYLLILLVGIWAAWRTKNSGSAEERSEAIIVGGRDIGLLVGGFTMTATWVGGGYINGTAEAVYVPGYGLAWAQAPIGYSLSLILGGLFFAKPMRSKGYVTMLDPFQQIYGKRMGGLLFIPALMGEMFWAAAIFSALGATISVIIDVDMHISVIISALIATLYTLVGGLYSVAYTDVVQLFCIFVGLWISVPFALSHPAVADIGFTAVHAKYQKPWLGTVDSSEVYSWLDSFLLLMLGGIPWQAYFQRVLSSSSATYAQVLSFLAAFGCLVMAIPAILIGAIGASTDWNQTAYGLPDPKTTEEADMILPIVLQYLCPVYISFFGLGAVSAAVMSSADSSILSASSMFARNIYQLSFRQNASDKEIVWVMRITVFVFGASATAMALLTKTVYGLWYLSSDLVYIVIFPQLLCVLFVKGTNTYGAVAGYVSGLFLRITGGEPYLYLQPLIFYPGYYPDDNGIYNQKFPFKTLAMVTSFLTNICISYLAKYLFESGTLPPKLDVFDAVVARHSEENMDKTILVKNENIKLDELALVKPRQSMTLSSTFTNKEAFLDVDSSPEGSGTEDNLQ
CHT block: inhibits the human high affinity choline transporter. hit rate 0.86% among 310,000. CHT-expressing cells, membrane potential dye, choline response; hits give low values. Q9GZV3. B-score at 10 µM;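 active = B-score over 3 SD under the library average, and starting fluorescence ratio not unusually high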;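 also: choline stimulus applied at its EC90 after an EC20 pre-addition; B-score computed on integrated fluorescence ratio after choline addition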
PREPL inh: inhibitors of human prolyl oligopeptidase-like enzyme PREPL. Q4J6C6. recombinant PREPL, fluorescence polarization activity-based probe. inhibition, % at 5.96 µM. hit rate 0.68% among 320,000. AID 2751; in the data active = inhibition above about 43%;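 also: 0% = enzyme with DMSO and 100% = wells lacking enzyme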
ALR inh: human ALR oxidase inhibition via reduced H2O2. P55789. purified ALR, DTT oxidation, H2O2 HRP-luminol luminescence. inhibition, % (test concentration not listed). hit rate 3.8% among 290,000. AID 485317;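 active = mean replicate inhibition above about 79%, with every replicate also reaching it, limit read from the data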
AI-2 QS mod: Vibrio harveyi AI-2 quorum sensing modulation; Vibrio harveyi JMH597 AI-2 luminescence/OD600 ratio, 9 h; hits give low values; strain lacks LuxN and CqsS sensors; 0 = neutral-control median; activity change, % at 7.5 µM; hit rate 0.4% among 300,000; AID 2094; in the data active = activity change below about -75%, passing the limit was not always enough;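 also: luminescence divided by OD600 gain over 9 h not by final OD600 alone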
Starred values were filed as active, the others as inactive; i = inactive; · = not tested or not shown.

SMILES | CHT allo act | CHT block | PREPL inh | ALR inh | AI-2 QS mod
C[C@@H]1CN([C@@H](C)CO)C(=O)c2cccc(NC(=O)Nc3ccc(F)cc3)c2O[C@@H]1CN(C)Cc1ccc(Oc2ccccc2)cc1 | · | · | 8 | -4 | ·
O=C(Cc1cccs1)N1CCN=C1SCc1ccccc1F | i | i | -5 | 99* | 17
CSc1ccccc1OCc1cc(C(=O)NCc2csc(C(C)C)n2)no1 | i | i | -3 | -2 | 23
COc1ccc(/C(C)=N/OCC(=O)Nc2nc3ccccc3s2)cc1 | i | i | -30 | -12 | 3
COc1ccc(Nc2nc(C(=O)NCCCN3CCOCC3)cs2)cc1 | i | i | -9 | 83* | 6
Cc1ccc(S(=O)(=O)N2CCOCC2)cc1C(=O)NCCc1ccc(Cl)cc1 | · | · | 9 | -3 | ·
O=C(Cc1cccs1)Nn1c(Cc2cccs2)nc2ccccc2c1=O | i | -6.7* | 12 | 3 | 2
COc1cc(NCc2ccccc2)c2ncn(C(C)C)c2c1 | · | · | 1 | 98* | ·
N#C/C(=C/c1ccc(N2CCOCC2)o1)c1ccc(Br)cc1 | i | i | 25 | 92* | 8
O=C(Nc1cccc(F)c1)c1ccccc1 | i | i | -1 | · | -1
O=C(N/N=C/c1ccc(O)cc1)c1cc(-c2ccccc2)nc2ccccc12 | i | i | -1 | 30 | 9
CCOc1cc(/C=N/NC(=O)c2ccc(NC(=O)C3CC3)cc2)ccc1O | i | i | 3 | 32 | 29
CCCNC(=O)NC(=O)CN1C(=O)NC(C)(c2ccc3ccccc3c2)C1=O (centres undefined) | i | i | 11 | -56 | 23
NCCc1nnc(SCC(=O)c2ccc(Cl)cc2)o1 | i | i | 5 | 32 | 29
COCCN(C(=O)c1snc(C(N)=O)c1N)C(C(=O)NC1CCCCC1)c1ccc(N(C)C)cc1 (centres undefined) | i | i | 12 | 13 | 7
O=C(N/N=C/c1ccc(O)cc1)c1nc(-c2ccccc2)n(-c2ccccc2)n1 | i | i | 9 | 98* | 13
CC(NC(=O)c1ccc(CS(C)(=O)=O)cc1)C1CC2CCC1C2 (centres undefined) | i | i | -6 | -1 | 15
NC(=O)c1cc2cc(Cl)ccc2oc1=Nc1cccc(C(F)(F)F)c1 | i | i | 4 | 91* | -1
CCn1c(-c2ccccc2O)n[nH]c1=S | i | i | 18 | 92* | 25
COc1ccc(/C=N/NC(=O)c2ccc(Cn3cc([N+](=O)[O-])cn3)o2)cc1O | i | i | 9 | 66 | 7
COc1ccc2nc(C)cc(Nc3ccc(N4CCN(C)CC4)cc3)c2c1 | i | i | 14 | 96* | 30
CCOC(=O)c1nsnc1NCCSC(=N)N | i | i | 6 | 43 | 13
Cc1c(C(=O)NNc2c(Cl)cccc2Cl)n(C)oc1=O | i | i | 1 | 98* | 20
COc1ccccc1NC(NC(=O)c1cccnc1)C(Cl)(Cl)Cl (centres undefined) | i | i | 10 | 88* | 4
O=C(CSc1nnc(Nc2ccccc2F)s1)Nc1cccc(S(=O)(=O)N2CCCCC2)c1 | i | i | -16 | -4 | 28
SMILES | CHT allo act | CHT block | PREPL inh | ALR inh | AI-2 QS mod
O=C(/C=C/c1ccco1)NCc1ccc2c(c1)OCO2 | i | i | -5 | 31 | -77*
CC(=O)N1CCN(Cc2nc3cc(NC(=O)Nc4ccccc4)ccc3n2C)CC1 | i | i | 7 | · | 11
O=C(N/N=C/c1cccc(O)c1)N/N=C/c1cccc(O)c1 | i | i | -1 | 82* | 27
Cc1ccc(NS(=O)(=O)c2cccc(C(=O)N(C)Cc3cccs3)c2)cc1 | i | i | -5 | -1 | 26
CCOc1cc(/C=N/n2c(C)nnc2C)ccc1O | i | i | -13 | 94* | 39
COc1ccccc1CNS(=O)(=O)c1ccc(-c2cc(C)no2)cc1 | 6.4* | i | -3 | -4 | 5
c1ccc(-c2nc3ccccc3nc2N2CCOCC2)cc1 | i | i | -6 | · | 16
COc1cc(-c2noc(C)c2/C=C/c2ccc(OC(C)=O)cc2)cc(OC)c1OC | i | i | 14 | 3 | 7
Cc1ccc(N2C(=O)Nc3ccccc3S2(=O)=O)cc1Cl | i | i | -6 | -1 | -1
COc1cc(/C=C(\C#N)c2nc3ccccc3n2C)cc(OC)c1O | i | i | 4 | 99* | 5
COc1cc(/C=N/Nc2ccc([N+](=O)[O-])cn2)cc(OC)c1O | i | i | · | 100* | -3
Cc1ccc(/C=N/N=C/c2ccc(C)cc2)cc1 | i | i | -5 | · | 3
Fc1ccc(-c2csc(NC3=NCCC3)n2)cc1 | i | i | -15 | 97* | ·
Oc1ccc(N=Cc2ccc(O)c(O)c2)cc1 | i | i | 17 | 99* | 33
CCc1nnc(SCC(=O)Nc2ccc(C(C)=O)cc2)nc1CC | i | i | 14 | 99* | 37
O=C(NC1CCN(S(=O)(=O)c2ccccc2)CC1)c1cccc(F)c1 | i | i | 1 | · | 1
COc1cc(C2NC(=S)NC(C)=C2C(=O)OC(C)C)ccc1OC(C)C (centres undefined) | i | i | -4 | 96* | -1
CSC1=NCCN1C(=O)c1ccc2c(c1)OCO2 | i | i | 4 | -1 | 20
Cn1c(-c2ccc3nc(N)sc3c2)nc2cc(N)ccc21 | i | i | 32 | 99* | 2
O=C(Nn1c(-c2ccc(F)cc2)nc2ccccc2c1=O)C1CCCCC1 | i | i | -11 | · | 12
C=CCn1c(SCC(=O)c2c(N)n(C)c(=O)n(C)c2=O)nc2sc(C)c(C)c2c1=O | i | i | 5 | -1 | ·
CCCN(CC(=O)Nc1ccccc1C)C(=O)Cc1c(C)nc2ccccc2c1C | · | · | -6 | · | ·
CCc1ccc(NC(=O)CSc2nc(=O)n(CCN(C)C)c3c2CCCC3)cc1 | i | i | 25 | 99* | 7
COc1ccc(Nc2cc(C)nc(NCc3ccccc3)n2)cc1 | i | i | 15 | 75* | -52
Cc1cc(C)c(C)c(S(=O)(=O)N2CCC(C(=O)N3CCCC3)CC2)c1C | · | · | 10 | · | ·
Cc1ccc(-c2nc(CS(=O)(=O)CC(=O)NCCCN3CCN(C)CC3)c(C)o2)cc1 | i | i | -12 | -32 | 15
CCOc1ccccc1NC(=S)N1CCN(c2ccc(O)cc2)CC1 | i | i | 14 | 99* | -2
CC1(C)CC(=O)C2=C(C1)OC(N)=C(C#N)C2c1cccs1 (centres undefined) | i | i | 17 | 96* | 15
Cc1cc(C)c(S(C)(=O)=O)c(N(C)N)n1 | i | i | -4 | -4 | 3
C[N+](C)(C)C(Cc1ccccc1)C(=O)[O-] (centres undefined) | i | i | 4 | -6 | 6
